An excerpt weighted towards active compounds, which were near 2.5% of everything screened.
Cruzain inh Det: cruzain (T. cruzi) inhibition with detergent; purified cruzain, Z-FR-AMC fluorescence, 0.01% Triton; Potency, µM, usual class: inhibitors; AID 1478; P25779; hit rate 0.43% among 200,000; further: nearly all actives have a fitted effect of over 40% in size
Target sequence (P25779 123-467 limits assumed): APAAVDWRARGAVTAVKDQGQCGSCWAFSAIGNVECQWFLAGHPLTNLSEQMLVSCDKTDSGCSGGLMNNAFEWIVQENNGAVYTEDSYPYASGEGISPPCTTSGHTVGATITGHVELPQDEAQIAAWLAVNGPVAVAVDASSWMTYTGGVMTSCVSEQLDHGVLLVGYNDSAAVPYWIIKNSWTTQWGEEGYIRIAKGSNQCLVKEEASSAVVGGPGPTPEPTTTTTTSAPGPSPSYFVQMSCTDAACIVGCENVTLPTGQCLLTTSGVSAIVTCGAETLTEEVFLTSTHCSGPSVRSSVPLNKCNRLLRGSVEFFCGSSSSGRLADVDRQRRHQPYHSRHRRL
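Enzyme 1.5 nM, Z-FR-AMC 2 uM, NaOAc 100 mM pH 5.5, DTT 5 mM, Triton X-100 0.01%; 15 min RT compound preincubation; kinetic ex360/em450, 60 s delta.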
Cruzain noTriton: inhibitors of Trypanosoma cruzi cruzain without detergent. P25779. purified cruzain, Z-FR-AMC fluorescence, no detergent. Potency, µM, usual class: inhibitors. hit rate 2.3% among 200,000. AID 1476; further: nearly all actives have a fitted effect of over 40% in size
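Purified cruzain at 1.5 nM, pre-incubated 15 min with compound at room temperature in 100 mM sodium acetate pH 5.5, 5 mM DTT, 0.00005% Triton X-100. Reaction started with 2 uM Z-FR-AMC; AMC fluorescence increase over 60 s gives rate.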
Large screens that a line does not name were inactive. The call rests on the fitted dose curve; in most records, active means well fitted curve in the direction sought with a large enough effect; inconclusive means small, poorly fitted or top-dose-only effect, or another doubt; inactive means no such curve, though single readings can be large; an effect the other way counts as inactive or inconclusive.

COCCNC(=S)NCCCNc1nc2cc3c(cc2cc1C#N)OCO3	Cruzain inh Det 18µM, Cruzain noTriton inconclusive
COCCn1c(=NC(=O)CN2C(=O)CCC2=O)sc2cc(S(N)(=O)=O)ccc21	none
Nc1ccc(-c2nc3ccc(C(=O)O)cc3s2)cc1	Cruzain inh Det 25µM, Cruzain noTriton inconclusive
COc1ccc(Nc2c(-c3ccco3)nc3cccc(C)n23)cc1	none
CCCOc1ccc(/C=N/NC(=S)Nc2ccccc2[N+](=O)[O-])c(O)c1	Cruzain noTriton 3.98µM
O=C(CN1C=NS(=O)(=O)c2ccc(C(F)(F)F)cc21)Nc1cccc(C(F)(F)F)c1	none
COCCOc1cc(NC(=O)c2sccc2Oc2ccc([N+](=O)[O-])cc2F)c(Cl)cc1Cl	Cruzain noTriton 16µM
CCC(CC)C(=O)Nc1cccc(C(=O)Nc2ccc(S(=O)(=O)Nc3ccc(C)cc3)cc2)c1	none
O=C(COc1ccccc1F)Nc1ccc2nc(SCC(=O)N3CCOCC3)sc2c1	Cruzain noTriton inconclusive
COc1ccc(-n2c(=O)c(C)nc3cnc(Nc4ccccc4)nc32)cc1	none
Cc1ccccc1-n1c(SCC(N)=O)nc2sc(-c3ccccc3)cc2c1=O	none
COc1ccc(-c2nc(S(=O)(=O)c3ccc(Cl)cc3)c(N3CCCCCC3)o2)cc1	none
CC(=O)c1nn(-c2ccc(Br)cc2)cc1C(=O)c1ccccc1	Cruzain noTriton inconclusive
CC1CCc2c(C(=O)OCC(=O)Nc3cccc(S(=O)(=O)N4CCCCCC4)c3)csc2C1 (centres undefined)	Cruzain noTriton inconclusive
O=c1c(-c2ccc(F)cc2)nc2cnc(N3CCNCC3)nc2n1Cc1ccc(F)cc1	none
N#Cc1c(-c2ccco2)nc(SCC(=O)Nc2cccc(Cl)c2)[nH]c1=O	none
Cc1oc(/N=C/c2c(O)ccc3ccccc23)c(C#N)c1C	Cruzain noTriton 13µM
O=C(NCCOCCn1c(=O)oc2ccccc21)Nc1ccc(Cl)cc1	none
CN(C)c1ccccc1	none
CCOc1ccc2c(c1)nc(SCC(=O)c1cccs1)n2C	none
COC(=O)C1(CC(C)C)C=C2C(=C(C)C(=O)C2C)CN1 (centres undefined)	none
Cc1[nH]c(=O)[nH]c(=O)c1CSc1nnc([C@@H](NC(=O)OC(C)(C)C)C(C)C)o1	none
CCOc1ccc(C2C(C(=O)Nc3ccc(OC)cc3)=C(C)Nc3nc(SCc4ccc(Cl)cc4)nn32)cc1 (centres undefined)	none
C/C(=N/NC(=O)c1cccs1)c1ccc(NC(=O)COc2ccc(Cl)cc2Cl)cc1	Cruzain noTriton inconclusive
CCn1c(C)c(C)c2cc(C(=O)NCc3ccc(OC(C)C)cc3)ccc21	none
CCOC(=O)c1noc2nc(C)n(CC(=O)Nc3cc(Cl)ccc3OC)c(=O)c12	none
Cc1ccc(C2=N/C(=C/c3cccs3)C(=O)N2Nc2ccccc2)cc1	Cruzain noTriton 25.1µM
COc1ccc(-c2noc(-c3ccc(N4CCOCC4)c([N+](=O)[O-])c3)n2)cc1OC	none
CCOc1ccc(NC(=O)CSC2=Nc3ccccc3C3=NC(CC(=O)NCc4cccs4)C(=O)N23)cc1 (centres undefined)	none
O=C(NCc1ccccc1Cl)c1ccc2c(c1)N(Cc1ccccc1)C(=O)c1ccccc1S2	none
O=C(Nc1nc(-c2ccncc2)cs1)c1ccc(S(=O)(=O)N2CCOCC2)cc1	none
COC(=O)/C=C\c1cc(O)ccc1O	none
C/C(=N/NC(=O)c1ccc(Cl)s1)c1ccc(NC(=O)COc2ccc(Cl)cc2)cc1	Cruzain noTriton 20µM
Cc1cc(C)cc(OCC(=O)Nc2cccc(-c3nc4ccccc4[nH]3)c2)c1	none
Cc1nn(C)c(C)c1-c1cccc2c1CCC(N(C)C)C2 (centres undefined)	none
COC(=O)c1cccc(C23CC4(C2)[C@H](CN(Cc2ccc(-c5ccccc5)cc2)[C@@H]4c2ccccc2)C3c2ccc(Cl)nc2)c1 (some centres undefined)	Cruzain noTriton 7.9µM
Cc1cc2cc3c(C)cc(=O)oc3c(C)c2o1	none
O=C1C(=Cc2ccco2)C(=O)c2ccccc21	none
C/C(=N\N=C(/N)SC1CC(=O)N(c2ccc(Cl)c(Cl)c2)C1=O)c1cccs1 (centres undefined)	Cruzain noTriton 32µM
Cc1cc(C(=O)CSc2nc3ccccc3n2CCC#N)c(C)n1Cc1cccs1	Cruzain noTriton 16µM
CCCCNc1nc(Oc2ccc(=O)n(-c3ccccc3)n2)nc(N(C)C)n1	none
CN1CCN(c2ccc(NC(=O)CSc3ccccc3)cc2F)CC1	none
COc1ccc(/C=C(\C#N)C(=O)Nc2cc(S(=O)(=O)N3CCCCC3)ccc2N2CCCCC2)cc1	Cruzain noTriton 4µM
COc1ccc(-c2cc3nc(-c4ccccc4)cc(N4CCC5(CC4)OCCO5)n3n2)cc1	Cruzain inh Det 22.4µM, Cruzain noTriton inconclusive
CCOC(=O)c1sc(NC(=O)c2ccc(CC)s2)nc1C	Cruzain noTriton 16µM
COc1ccc(-c2nc3cnc(N4CCNCC4)nc3n(C3CC3)c2=O)cc1	none
Cc1ccc(NC(=O)CN2C(=O)NC3(CCC(C)CC3)C2=O)c(Cl)c1 (centres undefined)	none
CN(Cc1ccco1)c1nc(-c2ccccc2C(F)(F)F)nc2ccccc12	none
COc1cccc(Nc2nc(-c3ccc(O)cc3)cs2)c1	none

Bioassay records from PubChem.
